Screening data as filed in PubChem BioAssay.
Shown is part of a subset that was picked to be rich in hits.
ERK EGF inh: qHTS Assay for Inhibitors of the ERK Signaling Pathway using a Homogeneous Screening Assay; Stimulation with EGF | Potency, µM (series often up to 11.5 µM), actives largely listed as inhibitors | HEK293-V1b, EGF-stimulated phospho-ERK AlphaScreen | 0.41% of 130,000 active | AID 1454, 2008; active means well fitted inhibition curve with a large enough effect; further: nearly all actives have a fitted effect of over 55% in size
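HEK293 cells stably expressing V1b receptor, serum-reduced (1% FBS) overnight, got compound for 30 min at 37C, then 25 nM EGF for 5 min. Lysate phospho-ERK read by AlphaScreen SureFire; AC50 from Hill fits.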
Numbers stand for hits; . = inactive; ! = repeats disagree.

SMILES	ERK EGF inh
C=CCN1C(=O)S/C(=C\c2ccc3c(c2)n(C)c(=O)n3C)C1=O	.
COc1cc(OC)c2ccc(=O)oc2c1C(CCN1CCCC(C)C1)c1ccc(N(C)C)cc1 (stereo not given)	.
CN(C)CCOC(c1ccccc1)c1ccccc1	14.1µM!
Oc1ccccc1Nc1nc(NCc2ccco2)c2ccccc2n1	32µM
CC1=NN(c2ccccc2)C(=O)/C1=C\c1cc(C)n(-c2ccccc2)c1C	.
O=C1Nc2ccc(Br)cc2/C1=C/C1CC=CCC1 (stereo not given)	.
O=C1ON=C(c2ccccc2)/C1=C/c1ccco1	.
COCC(=O)N1CCC2(CC1)CCN(c1ccncc1)CC2	.
COc1cc(OC)c2c(-c3ccccc3)cc(=O)oc2c1C(CCN1CCCC(C)C1)c1ccc2c(c1)OCO2 (stereo not given)	.
CCSc1nnc(NC(=O)[C@@H](NC(=O)c2ccccc2F)C(C)C)s1	.
C=CCOC(=O)NC(c1ccc(F)c(F)c1)C(C(=O)CCl)C(=O)OC (stereo not given)	.
O=C1CC[C@@]23/C=C/C(=O)NCCCCNCCCNC(=O)/C=C/c4ccc(c2c4)OC3C1 (stereo not given in full)	.
O=[N+]([O-])c1ccccc1/C=N\N1CCN(c2ccccc2)CC1	22µM
Cc1cccc(OCC(=O)Nc2ccc(S(=O)(=O)Nc3cc(C)nc(C)n3)cc2)c1	.
Clc1ccc(/C=N/N2CCN(Cc3ccccc3Cl)CC2)cc1	.
COc1ccc(C2CC(c3ccc(Br)cc3)=NN2C(=O)CSC2=NCCS2)cc1 (stereo not given)	.
COCCCNC(=S)Nc1cccc(SC)c1	.
Nc1nc(CCl)nc(Nc2cccc3ccccc23)n1	.
Cn1c(N)c(C(=O)COC(=O)COc2ccc3ccccc3c2)c(=O)n(C)c1=O	.
CC(=O)N1CCC[C@@]2(CCN(C(c3ccccc3)c3ccccc3)C2)C1	.
CC(=O)/C=C/c1ccccc1O	.
O=c1c(-c2ccc(F)cc2)nc2cnc(N3CCOCC3)nc2n1C[C@H]1CCCO1	.
CC[C@](C)(CN(C)C)OC(=O)c1ccccc1	.
CSC(=S)N/N=C/c1ccccc1	.
CCc1sc(C(C2C(=O)CC(C)(C)CC2=O)C2C(=O)CC(C)(C)CC2=O)cc1[N+](=O)[O-]	.
SMILES	ERK EGF inh
Cc1ccc(C(=O)c2cc3ccccc3o2)cc1[N+](=O)[O-]	22.4µM
NCC1O[C@@H](OC2C(N)C[C@H](N)[C@@H](O[C@H]3OC(CO)C(O)C(N)C3O)C2O)C(O)C(O)C1O (stereo not given in full)	.
Cc1ccc(C2=NOC(=O)/C2=C\C=C\c2ccccc2)cc1	32µM
Clc1ccccc1CN1CCN(/N=C/c2ccncc2)CC1	.
O=C(CN1CCN(S(=O)(=O)c2ccccc2F)CC1)Nc1ccccc1C(=O)c1ccccc1	.
C[C@H]1CC[C@@H]2[C@@H](C)[C@H]3[C@H](C[C@H]4[C@@H]5CC=C6C[C@@H](O[C@]7(O[C@H]8O[C@@H](C)[C@@H](O)[C@@H](O)[C@@H]8O)C[C@@H](O[C@@H]8O[C@H](CO)[C@@H](O)[C@H](O)[C@@H]8O)[C@@H](O)[C@H](CO)O7)CC[C@]6(C)[C@H]5CC[C@@]34C)N2C1	.
COC(=O)[C@@]1(Cc2ccccc2)[C@H]2c3cc(C(=O)N(C)C)n(Cc4c(CO)[nH]cc(C)c4=O)c3C[C@H]2CN1C(=O)c1ccccc1	.
COc1ccc(/C=C2\SC(=O)N(CC(=O)NCCC(C)C)C2=O)cc1OC	.
Cc1ccc(-c2nnc(N3CCN(C(=O)COc4cccc(C)c4)CC3)c3ccccc23)cc1	40µM
COc1cccc(C(=O)Oc2ccccc2/C=C\C(=O)c2cc3ccccc3o2)c1	.
CC(=O)OC1CC(OC(C)=O)[C@]2(C)C(CC(=O)[C@]3(C)C2CC[C@@]2(C)C(C(=O)O)OC(=O)C4OC423)C1(C)C (stereo not given in full)	.
COC(=O)/C(=C\C(=O)c1ccc([N+](=O)[O-])cc1)Nc1ccc(OC)cc1	12.6µM
COc1c(S(=O)(=O)NCCCN2CCOCC2)ccc(Cl)c1Cl	.
CN(C)CCOC(c1ccccc1)c1ccccc1 (tested in a mixture with another compound)	.
Cc1ccc(CN2CCN(C(=O)c3ccco3)CC2)cc1	.
CCc1c(C)nc2ncnn2c1NC1CCCc2ccccc21 (stereo not given)	.
CN(C)/C=C1\C(=O)ON=C1c1ccccc1	.
CCN(Cc1ccccc1)c1ccc(N=Nc2nn(C)c(C)c2[N+](=O)[O-])cc1	20µM
COC(=O)c1c(NC(=O)c2ccccc2)sc2c1CC(C)(C)NC2(C)C	.
O=C1CS/C(=N/N=C\c2ccn[nH]2)N1	.
O=[N+]([O-])c1cc(/C=N/N2CCN(c3ccccc3)CC2)ccc1Cl	.
CCCOc1ccc(/C=N/Nc2ccccc2[N+](=O)[O-])c(OCCC)c1	11.2µM
Cc1nc(CNC(=O)CC2C(=O)NCCN2Cc2ccoc2)nc2c1CCCC2 (stereo not given)	.
Nc1ccccc1Nc1ccc([N+](=O)[O-])cc1[N+](=O)[O-]	.
O=C(O)c1ccccc1C(=O)NC1CCCCNC1=O (stereo not given)	.
SMILES	ERK EGF inh
COc1ccccc1N1CCN(C(=O)/C=C/c2cccc([N+](=O)[O-])c2)CC1	.
COC(=O)c1ccc(NC(=S)NN2CCCCC2c2cccnc2)cc1 (stereo not given)	.
COc1ccc(CCNC(=O)/C=C/c2ccc(OC)c(S(=O)(=O)N3CCOCC3)c2)cc1	.
O=C(CCNC(=O)c1ccccc1Cl)Nc1nnc(C2CC2)s1	.
CC1=NN(c2ccccc2)C(=O)/C1=C/c1ccc[nH]1	18µM
Cc1cccc(Nc2ccc(NCc3ccccc3)nn2)c1	.
Cc1ccnc(NC(c2cccnc2)c2ccc3cccnc3c2O)c1 (stereo not given)	.
COc1ccccc1-c1cc(=O)c2cc(O)ccc2o1	.
O=C1Nc2ccc(Br)cc2/C1=C/C(=O)c1ccc2c(c1)OCO2	32µM
